{"source": "PubChem BioAssay AID463173", "about": "(ICCB-Longwood Screening Facility, Harvard Medical School, 2010)", "note": "Screen size: about 52,000 compounds; about 4,300 (8.3%) were called active. What follows is part of a selection rich in actives, with near analogues and random picks from the rest. Unmarked numbers belong to inactive results. No stated cut-off is given here; in the data, active means survival mostly below about 52% (no sharp cut-off); inactive means mostly above about 56%.", "data": [{"test_system": "DeltatarO mutant", "assay": "growth inhibition of S. aureus wild type versus tarO mutant, primary screen, teichoic acid synthesis inhibitors, RN4220, OD600 (AID 463173)", "settings": "OD600, 18 h, hits give low values, screened at 18.75 µg/mL (by protocol)", "values": [{"smiles": "O=C(Nc1ccccc1C(F)(F)F)C1CCN(S(=O)(=O)Cc2ccccc2)CC1", "survival": "75%"}, {"smiles": "CCOC(=O)c1c(NC(=O)c2ccc(F)cc2)sc2c1CCC(CC)C2", "note": "(centres undefined)", "survival": "9% (active)"}, {"smiles": "Cc1ccc(NC(=O)c2ccc(NC(=O)CCS(=O)(=O)c3cccs3)cc2)cc1F", "survival": "81%"}, {"smiles": "CCCNS(=O)(=O)c1cc(-c2nnc3c4ccccc4c(C)nn23)ccc1OC", "survival": "100%"}, {"smiles": "CC(C)(C)c1ccc(C(=O)Nc2ccc(-c3nc4ccccc4o3)c(O)c2)cc1", "survival": "69%"}, {"smiles": "CCOc1ccc(NC(=O)Cn2ncc3c2-c2cc(C)ccc2OC3)cc1", "survival": "73%"}, {"smiles": "CCOC(=O)c1c(NC(=O)c2cc(C(C)C)on2)sc(C(C)=O)c1C", "survival": "123%"}, {"smiles": "Cc1cc(-c2nc3ncccc3o2)ccc1NC(=O)c1ccc(Cl)cc1", "survival": "76%"}, {"smiles": "Cc1ccc(CSc2nnc(-n3c(=O)c(C#N)cc4c(=O)n5cccc(C)c5nc43)s2)cc1", "survival": "101%"}, {"smiles": "Brc1ccc(-c2cc(-c3ccccc3)no2)cc1", "survival": "74%"}, {"smiles": "Cc1cc(C)c2c(CC(=O)Nc3ccc(S(=O)(=O)Nc4ncccn4)cc3)coc2c1", "survival": "83%"}, {"smiles": "COc1ccccc1CCNC(=O)C1CCN(c2nnc(C)c3c(C)n(-c4ccc(C)cc4)nc23)CC1", "survival": "85%"}, {"smiles": "O=C(NCCCN1CCN(c2ccccc2F)CC1)c1cc2c(s1)-c1ccccc1OC2", "survival": "11% (active)"}, {"smiles": "Cc1ccc(C)c(NC(=O)/C(C#N)=C/c2ccc(C(C)C)cc2)c1", "survival": "66%"}, {"smiles": "COc1cccc(C2CC(=O)Nc3c2c(=O)n(C)c2nc4ccccc4n32)c1", "note": "(centres undefined)", "survival": "67%"}, {"smiles": "Cc1ccc(-n2ncc(C(=O)NCc3ccccc3)c2C2CCN(C(=O)OC(C)(C)C)CC2)cc1", "survival": "94%"}, {"smiles": "CCOc1ccccc1CNC(=O)c1cc2oc3ccccc3c2n1CC", "survival": "2% (active)"}, {"smiles": "Cc1ccccc1CSc1cn(CC(=O)N2CCCCC2)c2ccccc12", "survival": "71% (active)"}, {"smiles": "CC(C)(C)OC(=O)N1CCC(c2c(C(=O)NCc3ccco3)cnn2-c2ccc(F)cc2)CC1", "survival": "88%"}, {"smiles": "CC1=C(C(=O)Nc2ccc(Cl)cc2)C(c2cccs2)n2nc(SCc3cccc(C)c3)nc2N1", "note": "(centres undefined)", "survival": "88%"}, {"smiles": "CCOc1ccc(/C=C/c2nc(C#N)c(NC3CCCCC3)o2)cc1", "survival": "65%"}, {"smiles": "CCn1cc(C(=O)NCc2ccccc2Cl)c(=O)c2cc(S(=O)(=O)N3CCOCC3)ccc21", "survival": "75%"}, {"smiles": "Cc1c(C(=O)N(C)C)sc2c1c(=O)n(-c1ccc(Cl)c(Cl)c1)c(=O)n2CC(=O)Nc1ccc(Br)cc1F", "survival": "144%"}, {"smiles": "CSc1nc(NC(N)=S)nc(NC(C)C)n1", "survival": "76%"}, {"smiles": "COc1ccc(-n2nc(C(=O)NCc3ccc(F)cc3)c3c4ccccc4n(C)c3c2=O)cc1", "survival": "88%"}, {"smiles": "O=C(CCC1N=C2c3ccccc3N=C(SCc3ccc(Cl)cc3)N2C1=O)NCCc1ccccc1", "note": "(centres undefined)", "survival": "90%"}, {"smiles": "COc1cccc(-n2c(C)nc3cc(C(=O)O)ccc32)c1", "survival": "177%"}, {"smiles": "Cc1ncc(CO)c2c1Oc1nc(-c3ccccc3Cl)nc(SCc3ccccc3F)c1C2", "survival": "72%"}, {"smiles": "Cc1cccc(-c2nc(CCNC(=O)Cc3ccc(F)cc3)cs2)c1", "survival": "55%"}, {"smiles": "COc1ccccc1/C=C/c1nc(C#N)c(N2CCCCC2)o1", "survival": "75%"}, {"smiles": "Cc1ccc(NC(=O)c2ccc(CN3CC(=O)N4CCCCC4C3=O)cc2)cc1", "note": "(centres undefined)", "survival": "-5% (active)"}, {"smiles": "CC(C)(C)OC(=O)N1CCC(c2c(C(=O)NCCN3CCC(Cc4ccccc4)CC3)cnn2-c2ccc(F)cc2)CC1", "survival": "47% (active)"}, {"smiles": "CC(C)(C)c1ccc(C(=O)NCC(c2cccs2)S(=O)(=O)c2ccc(F)cc2)cc1", "note": "(centres undefined)", "survival": "90%"}, {"smiles": "CCOC(=O)c1c(C)[nH]c(C)c1S(=O)(=O)N(C)CC(=O)Nc1cc(Cl)ccc1OC", "survival": "117%"}, {"smiles": "CCN(CC)C(=O)Cn1ncc2c([nH]c3ccccc32)c1=O", "survival": "118%"}, {"smiles": "O=c1cc(-c2ccccc2)nc(SCc2nc(-c3ccc(C(F)(F)F)cc3)no2)[nH]1", "survival": "188%"}, {"smiles": "COc1ccc(OCC(=O)Nc2ccc3c(c2)OCO3)cc1", "survival": "76%"}, {"smiles": "CC(=O)N1CCc2c(sc3nc(SCC(C)C)n(-c4ccc(C)c(Cl)c4)c(=O)c23)C1", "survival": "45% (active)"}, {"smiles": "COc1cccc(C2C(C(=O)Nc3ccccc3OC)=C(C)Nc3nc4ccccc4n32)c1", "note": "(centres undefined)", "survival": "51%"}, {"smiles": "CN(C)CCNc1ccc(Cl)nn1", "survival": "96%"}, {"smiles": "Cc1ccccc1Cc1c(C)nc2c(-c3ccccc3)c(C)[nH]n2c1=O", "survival": "-3% (active)"}, {"smiles": "Cc1ccc(Cl)cc1NC(=O)C(C)n1nc(-c2ccccc2)ccc1=O", "note": "(centres undefined)", "survival": "20% (active)"}, {"smiles": "Cc1ccc(NC(=O)/C(C#N)=C/c2cc(C)n(-c3ccc(Br)cc3)c2C)cc1C", "survival": "65%"}, {"smiles": "CCSc1ccccc1C(=O)N1CCN(c2nc3ccccc3s2)CC1", "survival": "92%"}, {"smiles": "COc1ccc(-c2[nH]c3ccccc3c2SCCNC(=O)c2ccc(S(=O)(=O)N(C)C)cc2)cc1", "survival": "67%"}, {"smiles": "Cc1cccc(-c2nnn3c2nc(NCc2ccccc2)c2ccccc23)c1", "survival": "97%"}, {"smiles": "COC(=O)c1ccccc1NC(=O)c1cc2ccccn2n1", "survival": "73%"}, {"smiles": "COC(=O)c1ccc(Cl)cc1NC(=O)N1CC2CCCN2c2ccccc21", "note": "(centres undefined)", "survival": "71%"}, {"smiles": "CCCCCC(=O)N1c2ccccc2C(C)(c2ccccc2)CC1(C)C", "note": "(centres undefined)", "survival": "-2% (active)"}, {"smiles": "Cc1cccc(Nc2cc(C)nc3nc(-c4ccccc4)nn23)c1", "survival": "95%"}, {"smiles": "Cc1ccc(CCNC(=O)c2ccc(CS(=O)(=O)Cc3ccccc3F)o2)cc1", "survival": "72%"}, {"smiles": "CCOC(=O)c1c(C)[nH]c(C)c1S(=O)(=O)N1CCC(C(=O)Nc2ccc(C)c(Cl)c2)CC1", "survival": "79%"}, {"smiles": "CCn1cc(C(=O)OCC(=O)Nc2cc(C)cc(C)c2)c(=O)c2ccc(C)nc21", "survival": "64%"}, {"smiles": "Cc1ccc(NC(=O)c2ccc(CN3CC(=O)N4CCCCC4C3=O)cc2)cc1C", "note": "(centres undefined)", "survival": "77%"}, {"smiles": "CCCCOc1ccc(C2=NC(c3ccncc3)=Nc3ccc(Br)cc3N2)cc1", "survival": "12% (active)"}, {"smiles": "O=C(Cn1cc(SCc2ccccc2F)c2ccccc21)N1CCCCC1", "survival": "82%"}, {"smiles": "O=C(NCCc1ccccc1)C(=O)NCC(c1ccco1)S(=O)(=O)c1cccs1", "note": "(centres undefined)", "survival": "94%"}, {"smiles": "O=C(CSc1nnc(CNC(=O)c2c(F)cccc2Cl)o1)Nc1cccc(F)c1", "survival": "82%"}, {"smiles": "Cc1ccc(NC(=O)c2ccc(Cl)cc2Cl)c(C(=O)c2ccccc2)c1", "survival": "-1% (active)"}]}]}
